From PubChem BioAssay
“And” between values parts separate entries of the source, which are not always exact repeats. Identical values can stand only once. The source made the active and inactive calls.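 The calls were made as follows, unless noted: active = compounds whose cell count with miR-34 switched on is under 0.7 times the count with it off; inactive = the rest.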

Experiments:
[1] = sensitizers of A549 cells to miR-34 induction, primary screen, imaging, A549 dox-inducible miR-34, nuclei and caspase counts (AID 1347080); conditions: A549 miR-34 inducible, Hoechst nuclei count, 48 h
[2] = survival rescue of mitochondrial mutant cells in low glucose, primary screen, MELAS cybrids, Rieske KO mouse fibroblasts, CellTiter-Glo (AID 1508586;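 active = mean z-score across replicates of 1.96 or higher in either the MELAS or the Rieske mutant cell line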;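 also: z relative to plate mean and SD of compound and empty wells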)
[3] = target: Mitogen-activated protein kinase 7 (Homo sapiens) (UniProt Q13164); test: ERK5 transactivation activators in reporter cells, primary screen, cell-based, HTS (AID 1508626;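 active = luciferase signal above three times the same-plate solvent-only control wells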;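 also: luciferase driven by Gal4-ERK5 fusion binding five Gal4 sites before minimal TATA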); conditions: HeLa Gal4-ERK5 transactivation, 18 h, at 5 µM, stronger effect = higher value
[4] = target: NAD(+) hydrolase SARM1 (Homo sapiens) (UniProt Q6SZW1); test: SARM1 TIR NADase inhibitors, cell lysate, NAD-Glo luminescence (AID 1508614;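 active = compound whose remaining NAD level is above about 45 nM, limit read from the data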;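 also: higher remaining NAD means stronger inhibition of SARM1 NADase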); conditions: SAM-TIR HEK293T lysate NADase, at 1 µM, stronger effect = higher value
[5] = viability rescue of complex I mutant cybrids, primary screen, cell-based, galactose medium, ATP luminescence (AID 1645843;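 active = z-score of at least 1.8 in each of two replicates, scored against plate mean and spread of sample wells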;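 also: positive z means more ATP and so rescue of galactose-driven cybrid death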); conditions: complex I mutant cybrid cells, 72 h, stronger effect = higher value
[6] = LFS_MB_P medulloblastoma growth inhibition, cell-based, chromothripsis tumors, cisplatin or BGB combos (AID 1671449; in the data active = inhibition above about 80%;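 also: cells exposed for 96 hours; 0% = vehicle DMSO and 100% = killing by high DMSO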); conditions: LFS_MB_P medulloblastoma cells
[7] = HDN33 neuroblastoma growth inhibition, cell-based, chromothripsis tumors, cisplatin or BGB combos (AID 1671450; in the data active = inhibition above about 80%;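 also: cells exposed to compound for four days; 0% = vehicle DMSO and 100% = cell killing by high DMSO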); conditions: HDN33 neuroblastoma cells, stronger effect = higher value
[8] = ICB984 medulloblastoma cell growth inhibition, synergistic combos for chromothripsis tumors, cisplatin or BGB combos (AID 1671451; call rule not given here;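 also: cells exposed for 96 hours before readout; 0% = vehicle DMSO and 100% = killing by high DMSO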); conditions: ICB984 medulloblastoma cells, drug combinations, stronger effect = higher value
[9] = LFS_MB_1R medulloblastoma cell growth inhibition, synergistic combos for chromothripsis tumors, cisplatin or BGB combos (AID 1671452; in the data active = inhibition above about 80%;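 also: cells exposed for 96 hours before readout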); conditions: LFS_MB_1R medulloblastoma cells, stronger effect = higher value
[10] = HTB85 osteosarcoma cell growth inhibition, synergistic combos for chromothripsis tumors, BGB or cisplatin IC20 combos (AID 1671453; in the data active = inhibition above about 80%;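 also: cells exposed for 96 hours before readout; 0% = vehicle DMSO and 100% = high DMSO killing control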); conditions: HTB85 osteosarcoma cells, drug combinations, stronger effect = higher value
[11] = CRL2098 osteosarcoma cell growth inhibition, synergistic combos for chromothripsis tumors, BGB or cisplatin IC20 combos (AID 1671454; in the data active = inhibition above about 80%;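 also: cells exposed for 96 h before readout; 0% = vehicle DMSO and 100% = killing by high DMSO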); conditions: CRL2098 osteosarcoma cells, drug combinations, stronger effect = higher value
[12] = HD-MB03 medulloblastoma cell growth inhibition, synergistic combos for chromothripsis tumors, BGB or cisplatin IC20 combos (AID 1671455; in the data active = inhibition above about 83%;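 also: 0% = vehicle DMSO and 100% = high DMSO as cytotoxic control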); conditions: HD-MB03 medulloblastoma cells, stronger effect = higher value
[13] = stronger effect = lower value, cell number ratio, induced over uninduced
[14] = measured here: relative caspase fold change +Dox/-Dox
[15] = measured here: total cells with miR-34 induction, stronger effect = lower value
[16] = measured here: total cells without miR-34 induction
[17] = MELAS cybrid survival, CellTiter-Glo 48 h, stronger effect = higher value
[18] = Rieske KO mouse fibroblast survival, CellTiter-Glo 72 h
[19] = measured here: combination with BGB IC40, at 0.05 µM

Sequence of NAD(+) hydrolase SARM1 (Homo sapiens) (Q6SZW1 whole entry, looked up): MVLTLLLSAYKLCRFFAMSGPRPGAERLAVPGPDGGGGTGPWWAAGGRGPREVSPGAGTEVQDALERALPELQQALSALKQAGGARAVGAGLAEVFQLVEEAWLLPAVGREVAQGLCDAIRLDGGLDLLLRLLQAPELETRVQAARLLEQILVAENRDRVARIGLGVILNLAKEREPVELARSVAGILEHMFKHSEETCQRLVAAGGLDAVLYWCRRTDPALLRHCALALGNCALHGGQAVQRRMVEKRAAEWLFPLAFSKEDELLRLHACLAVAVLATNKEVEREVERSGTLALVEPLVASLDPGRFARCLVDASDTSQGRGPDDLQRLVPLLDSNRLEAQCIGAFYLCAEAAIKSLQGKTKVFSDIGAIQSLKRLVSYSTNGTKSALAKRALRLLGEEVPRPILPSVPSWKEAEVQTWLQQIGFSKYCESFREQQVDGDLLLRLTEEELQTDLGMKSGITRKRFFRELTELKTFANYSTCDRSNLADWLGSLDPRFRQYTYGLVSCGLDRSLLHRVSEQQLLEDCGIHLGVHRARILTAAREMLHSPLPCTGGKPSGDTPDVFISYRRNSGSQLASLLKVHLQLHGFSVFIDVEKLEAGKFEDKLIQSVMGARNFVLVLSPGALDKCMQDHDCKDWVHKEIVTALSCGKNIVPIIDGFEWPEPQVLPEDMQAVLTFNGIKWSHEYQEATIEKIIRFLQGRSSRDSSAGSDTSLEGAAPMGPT
Sequence of Mitogen-activated protein kinase 7 (Homo sapiens) (Q13164 whole entry, looked up, the tested form may be a part): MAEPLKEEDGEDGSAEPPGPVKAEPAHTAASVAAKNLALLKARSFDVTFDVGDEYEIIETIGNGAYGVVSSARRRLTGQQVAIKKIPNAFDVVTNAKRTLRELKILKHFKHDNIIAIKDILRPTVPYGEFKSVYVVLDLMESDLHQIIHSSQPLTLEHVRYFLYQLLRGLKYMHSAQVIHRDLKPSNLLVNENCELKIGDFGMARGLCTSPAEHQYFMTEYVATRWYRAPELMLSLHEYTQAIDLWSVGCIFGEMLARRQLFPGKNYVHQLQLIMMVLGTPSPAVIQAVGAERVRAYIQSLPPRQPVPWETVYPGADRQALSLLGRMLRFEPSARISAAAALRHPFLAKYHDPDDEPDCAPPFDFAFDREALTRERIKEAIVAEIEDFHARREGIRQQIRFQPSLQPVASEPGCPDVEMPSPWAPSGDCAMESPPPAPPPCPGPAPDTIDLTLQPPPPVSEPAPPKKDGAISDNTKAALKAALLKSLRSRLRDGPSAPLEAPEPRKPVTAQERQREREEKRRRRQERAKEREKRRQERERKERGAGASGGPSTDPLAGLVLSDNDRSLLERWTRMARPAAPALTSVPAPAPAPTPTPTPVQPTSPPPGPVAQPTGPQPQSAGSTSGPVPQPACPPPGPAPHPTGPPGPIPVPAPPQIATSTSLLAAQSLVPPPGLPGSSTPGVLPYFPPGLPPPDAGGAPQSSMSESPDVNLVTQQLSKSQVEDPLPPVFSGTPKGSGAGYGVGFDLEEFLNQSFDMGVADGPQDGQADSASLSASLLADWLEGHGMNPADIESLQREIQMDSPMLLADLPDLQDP

Q: With `CC(C(=O)O)c1ccc(C(=O)c2cccs2)cc1` (configuration not stated) as the molecule, how does the fold change [1, 13] read?
A: 0.842 (inactive) and 0.947 (inactive) and 0.9 (inactive)

Q: What about the fold change [1, 14] of the same molecule?
A: 1.16 and 0.84 and 2.46

Q: And the cell count [1, 15]?
A: 9210 and 7840 and 11900

Q: And the cell count [1, 16]?
A: 10900 and 8270 and 13200

Q: And the z-score [2, 17]?
A: 0.0275 (inactive) and 0.475 (inactive)

Q: What about the z-score [2, 18] of the same molecule?
A: -0.115 and -0.0807

Q: What about the luciferase signal [3] of the same molecule?
A: 92 AU (inactive)

Q: For `CC(Oc1c(Cl)cccc1Cl)C1=NCCN1` (configuration not stated), which fold change [1, 13] is on record?
A: 0.89 (inactive) and 0.878 (inactive) and 0.898 (inactive)

Q: What about the fold change [1, 14] of the same molecule?
A: 0.839 and 1.76 and 1.47

Q: And the cell count [1, 15]?
A: 9080 and 9420 and 9240

Q: What about the cell count [1, 16] of the same molecule?
A: 10200 and 10700 and 10300

Q: And the z-score [2, 17]?
A: -0.146 (inactive) and 0.131 (inactive)

Q: And the z-score [2, 18]?
A: -0.104 and -1.04

Q: And the remaining NAD [4]?
A: 10 nM (inactive)

Q: What about the z-score [5] of the same molecule?
A: 0.71 (inactive) and 0.175 (inactive)

Q: Which results are given for `CC1(C)O[C@@H]2C[C@H]3[C@@H]4CCC5=CC(=O)CC[C@]5(C)[C@@]4(F)[C@@H](O)C[C@]3(C)[C@]2(C(=O)CCl)O1`?
A: fold change [1, 13]: 0.774 (inactive); fold change [1, 14]: 1.34; cell count [1, 15]: 5550; cell count [1, 16]: 7170; z-score [2, 17]: 0.0233 (inactive); z-score [2, 18]: 1.13; luciferase signal [3]: 112 AU (inactive)

Q: For `COc1cc(C(=O)NC2CCCNC2)cc(OC)c1OC` (configuration not stated), which fold change [1, 13] is on record?
A: 0.933 (inactive) and 1.06 (inactive)

Q: What about the fold change [1, 14] of the same molecule?
A: 1.12 and 0.508

Q: What about the cell count [1, 15] of the same molecule?
A: 9210 and 8810

Q: What about the cell count [1, 16] of the same molecule?
A: 9870 and 8310

Q: And the z-score [2, 17]?
A: -0.284 (inactive) and -1.2 (inactive)

Q: What about the z-score [2, 18] of the same molecule?
A: -0.165 and -1.23

Q: And the z-score [5]?
A: 0.125 (inactive)

Q: For `CCN1CCN(c2cc3c(cc2F)c(=O)c(C(=O)O)cn3C2CC2)CC1`, which fold change [1, 13] is on record?
A: 0.982 (inactive) and 0.836 (inactive) and 0.884 (inactive)

Q: And the fold change [1, 14]?
A: 1.31 and 5.17 and 1.41

Q: What about the cell count [1, 15] of the same molecule?
A: 8550 and 10100 and 9090

Q: What about the cell count [1, 16] of the same molecule?
A: 8710 and 12100 and 10300

Q: And the z-score [2, 17]?
A: -0.903 (inactive) and 0.356 (inactive)

Q: What about the z-score [2, 18] of the same molecule?
A: -0.808 and -0.546

Q: And the remaining NAD [4]?
A: 10 nM (inactive)

Q: What about the luciferase signal [3] of the same molecule?
A: 144 AU (inactive)

Q: What about the z-score [5] of the same molecule?
A: -0.045 (inactive) and 0.1 (inactive)

Q: And the inhibition ([6]; at 0.5 µM, stronger effect = higher value)?
A: -14.6% (inactive)

Q: And the inhibition ([6]; measured here: combination with BGB IC20, at 0.005 µM)?
A: -15.1%

Q: What about the inhibition ([6]; measured here: combination with BGB IC40, at 0.005 µM) of the same molecule?
A: -16%

Q: And the inhibition [6, 19]?
A: -15.4%

Q: And the inhibition ([6]; measured here: combination with cisplatin, at 0.5 µM, stronger effect = higher value)?
A: -35.9%

Q: And the inhibition ([6]; measured here: combination with cisplatin, at 5 µM, stronger effect = higher value)?
A: -7.57%

Q: What about the inhibition ([7]; BGB combo, at 5 µM) of the same molecule?
A: -5.32%

Q: And the inhibition ([7]; at 0.5 µM)?
A: -11.2% (inactive)

Q: What about the inhibition ([7]; cisplatin combo, at 5 µM) of the same molecule?
A: 14%

Q: What about the inhibition ([7]; measured here: with BGB IC20 combination, at 0.5 µM) of the same molecule?
A: -32.1%

Q: What about the inhibition ([7]; measured here: with cisplatin IC20 combination, at 0.5 µM) of the same molecule?
A: 1.88%

Q: What about the inhibition ([7]; single agent, at 5 µM) of the same molecule?
A: -10.9%

Q: And the inhibition ([8]; BGB IC20 combo, at 0.005 µM)?
A: -8.19%

Q: What about the inhibition ([8]; BGB IC40 combo, at 0.005 µM) of the same molecule?
A: -15.5%

Q: And the inhibition ([8]; BGB IC40 combo, at 0.05 µM)?
A: -15.7%

Q: And the inhibition ([8]; at 0.5 µM)?
A: -30.1% (inactive)

Q: And the inhibition ([8]; cisplatin combo, at 0.05 µM)?
A: -18.9%

Q: What about the inhibition ([8]; cisplatin combo, at 0.5 µM) of the same molecule?
A: -33.6%

Q: And the inhibition ([8]; cisplatin combo, at 5 µM)?
A: 5.13%

Q: What about the inhibition ([8]; measured here: 5 uM single agent, at 5 µM) of the same molecule?
A: -24%

Q: What about the inhibition ([9]; at 0.5 µM) of the same molecule?
A: -17.4% (inactive)

Q: And the inhibition [9, 19]?
A: -29.3%

Q: What about the inhibition ([9]; measured here: combination with cisplatin, at 0.5 µM) of the same molecule?
A: -5.5%

Q: And the inhibition ([9]; measured here: combination with cisplatin, at 5 µM)?
A: -5.5%

Q: What about the inhibition ([10]; at 0.5 µM) of the same molecule?
A: 4.78% (inactive)

Q: What about the inhibition ([10]; measured here: with BGB IC20, at 0.5 µM) of the same molecule?
A: -19%

Q: And the inhibition ([10]; measured here: with BGB IC20, at 5 µM)?
A: -4.03%

Q: What about the inhibition ([10]; measured here: with cisplatin IC20, at 0.5 µM) of the same molecule?
A: 19.5%

Q: What about the inhibition ([10]; measured here: with cisplatin IC20, at 5 µM) of the same molecule?
A: -34%

Q: And the inhibition ([10]; single agent, at 5 µM)?
A: -31.7%

Q: What about the inhibition ([11]; at 0.5 µM) of the same molecule?
A: -28.3% (inactive)

Q: What about the inhibition ([11]; measured here: combination with BGB at IC20, at 0.5 µM) of the same molecule?
A: -35.5%

Q: What about the inhibition ([11]; measured here: combination with cisplatin at IC20, at 0.5 µM) of the same molecule?
A: -26.8%

Q: And the inhibition ([12]; at 0.5 µM)?
A: -4.62% (inactive)

Q: And the inhibition ([12]; measured here: combo with BGB at IC20, at 0.5 µM)?
A: -3.92%

Q: What about the inhibition ([12]; measured here: combo with cisplatin at IC20, at 0.5 µM) of the same molecule?
A: -4.26%

Q: What does the source list for `CCN1CC(CCN2CCOCC2)C(c2ccccc2)(c2ccccc2)C1=O` (configuration not stated)?
A: fold change [1, 13]: 0.947 (inactive) and 1 (inactive); fold change [1, 14]: 1.42 and 1.3; cell count [1, 15]: 7960 and 7680; cell count [1, 16]: 8400 and 7650; z-score [2, 17]: -0.295 (inactive) and -0.762 (inactive); z-score [2, 18]: -0.241 and -0.506; remaining NAD [4]: 10 nM (inactive); z-score [5]: 0.71 (inactive)
